Columns and labels:
Assay in all cases: log2 ratio of Biotin-Ahx-Ub-VS probe labelling (fragment/DMSO); higher = less target engagement (more negative = stronger competition), active = hit call of the paper (q ≤ 0.05, log2 ratio ≤ -1)
Conditions in all cases: compound concentration: 200 uM; treatment time: 3 h
[1] = molecular target: USP9X (UniProt Q93008)
In short: (§1)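 HEK293T lysate (495 µg per sample, in Tris/CHAPS/IGEPAL buffer with protease inhibitors) was treated in triplicate with fragment at 200 µM or with DMSO for 3 h. It was then treated with Biotin-Ahx-Ub-VS (0.5 µM final) for 1 h. Labelled DUBs were NeutrAvidin-enriched, digested with LysC and trypsin, and run by diaPASEF LC-MS/MS. Spectronaut label-free quantities were global-median-normalised. Values are average log2 ratios fragment/DMSO by unpaired t-test, using proteins with ≥2 unique peptides.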

[2] = molecular target: UniProt O00487
In short: as §1

[3] = molecular target: UniProt O00507
In short: as §1

[4] = molecular target: UniProt P51784
In short: as §1

[5] = molecular target: T1, UniProt Q5T2D3
T1 sequence (whole entry): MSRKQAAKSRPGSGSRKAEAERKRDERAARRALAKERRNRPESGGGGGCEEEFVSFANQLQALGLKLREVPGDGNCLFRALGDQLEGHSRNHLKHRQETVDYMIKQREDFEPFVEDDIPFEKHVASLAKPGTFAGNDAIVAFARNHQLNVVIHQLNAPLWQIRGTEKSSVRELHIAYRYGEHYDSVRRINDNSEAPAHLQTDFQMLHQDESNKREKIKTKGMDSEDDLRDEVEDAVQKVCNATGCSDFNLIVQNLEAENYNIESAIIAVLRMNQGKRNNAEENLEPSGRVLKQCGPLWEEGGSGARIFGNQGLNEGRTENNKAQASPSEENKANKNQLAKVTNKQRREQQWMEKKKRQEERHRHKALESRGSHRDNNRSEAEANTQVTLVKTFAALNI
In short: as §1

[6] = molecular target: T2, UniProt Q8TE49
T2 sequence (whole entry): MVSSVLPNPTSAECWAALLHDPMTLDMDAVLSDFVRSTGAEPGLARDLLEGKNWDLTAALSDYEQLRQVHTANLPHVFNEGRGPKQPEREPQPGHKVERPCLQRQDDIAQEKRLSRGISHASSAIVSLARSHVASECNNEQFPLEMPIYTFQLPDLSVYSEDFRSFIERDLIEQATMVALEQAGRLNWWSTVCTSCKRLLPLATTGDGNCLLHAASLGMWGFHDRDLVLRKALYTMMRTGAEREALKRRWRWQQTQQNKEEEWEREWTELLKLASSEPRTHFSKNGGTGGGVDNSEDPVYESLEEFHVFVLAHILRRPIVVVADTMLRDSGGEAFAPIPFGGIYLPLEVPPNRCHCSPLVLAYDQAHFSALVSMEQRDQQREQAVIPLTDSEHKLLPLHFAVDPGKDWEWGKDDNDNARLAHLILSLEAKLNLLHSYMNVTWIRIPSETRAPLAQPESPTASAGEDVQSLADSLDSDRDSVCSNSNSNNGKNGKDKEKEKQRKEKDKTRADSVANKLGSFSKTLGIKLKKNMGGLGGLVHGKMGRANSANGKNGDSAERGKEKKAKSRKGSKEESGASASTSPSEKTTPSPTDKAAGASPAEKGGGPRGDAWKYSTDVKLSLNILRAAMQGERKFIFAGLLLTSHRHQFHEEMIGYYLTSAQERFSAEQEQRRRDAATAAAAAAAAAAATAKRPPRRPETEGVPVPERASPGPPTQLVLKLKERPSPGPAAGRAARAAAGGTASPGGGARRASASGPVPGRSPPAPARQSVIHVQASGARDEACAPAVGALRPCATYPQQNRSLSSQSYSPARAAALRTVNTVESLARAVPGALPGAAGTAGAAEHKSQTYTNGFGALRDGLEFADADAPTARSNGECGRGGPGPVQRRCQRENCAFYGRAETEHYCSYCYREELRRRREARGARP
In short: as §1

[7] = molecular target: T3, UniProt Q9P2H5
T3 sequence (whole entry): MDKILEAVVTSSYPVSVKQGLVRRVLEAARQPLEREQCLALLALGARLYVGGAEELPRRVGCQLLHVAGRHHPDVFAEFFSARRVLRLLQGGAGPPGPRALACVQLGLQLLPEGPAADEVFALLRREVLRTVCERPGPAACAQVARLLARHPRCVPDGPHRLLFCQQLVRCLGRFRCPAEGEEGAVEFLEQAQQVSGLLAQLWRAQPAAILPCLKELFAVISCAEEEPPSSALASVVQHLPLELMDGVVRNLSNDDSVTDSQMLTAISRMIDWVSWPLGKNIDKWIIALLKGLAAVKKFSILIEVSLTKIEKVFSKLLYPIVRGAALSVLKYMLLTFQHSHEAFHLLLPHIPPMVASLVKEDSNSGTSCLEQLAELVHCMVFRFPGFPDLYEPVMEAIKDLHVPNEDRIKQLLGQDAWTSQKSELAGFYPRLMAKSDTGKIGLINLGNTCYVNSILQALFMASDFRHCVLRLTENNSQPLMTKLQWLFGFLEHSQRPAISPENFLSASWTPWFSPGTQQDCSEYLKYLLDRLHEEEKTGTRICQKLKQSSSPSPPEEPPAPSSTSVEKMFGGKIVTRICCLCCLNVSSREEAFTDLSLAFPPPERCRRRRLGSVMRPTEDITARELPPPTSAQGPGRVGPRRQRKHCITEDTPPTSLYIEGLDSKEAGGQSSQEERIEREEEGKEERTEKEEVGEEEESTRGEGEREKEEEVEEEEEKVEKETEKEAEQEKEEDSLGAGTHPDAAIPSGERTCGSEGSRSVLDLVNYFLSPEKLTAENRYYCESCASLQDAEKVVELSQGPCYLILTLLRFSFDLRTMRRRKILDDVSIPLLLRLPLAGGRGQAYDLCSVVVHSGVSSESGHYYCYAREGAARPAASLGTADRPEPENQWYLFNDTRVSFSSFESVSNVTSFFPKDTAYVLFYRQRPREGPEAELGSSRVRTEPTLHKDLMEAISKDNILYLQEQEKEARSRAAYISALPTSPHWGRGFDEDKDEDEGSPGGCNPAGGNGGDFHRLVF
In short: as §1

[8] = molecular target: T4, UniProt Q9UGI0
T4 sequence (whole entry): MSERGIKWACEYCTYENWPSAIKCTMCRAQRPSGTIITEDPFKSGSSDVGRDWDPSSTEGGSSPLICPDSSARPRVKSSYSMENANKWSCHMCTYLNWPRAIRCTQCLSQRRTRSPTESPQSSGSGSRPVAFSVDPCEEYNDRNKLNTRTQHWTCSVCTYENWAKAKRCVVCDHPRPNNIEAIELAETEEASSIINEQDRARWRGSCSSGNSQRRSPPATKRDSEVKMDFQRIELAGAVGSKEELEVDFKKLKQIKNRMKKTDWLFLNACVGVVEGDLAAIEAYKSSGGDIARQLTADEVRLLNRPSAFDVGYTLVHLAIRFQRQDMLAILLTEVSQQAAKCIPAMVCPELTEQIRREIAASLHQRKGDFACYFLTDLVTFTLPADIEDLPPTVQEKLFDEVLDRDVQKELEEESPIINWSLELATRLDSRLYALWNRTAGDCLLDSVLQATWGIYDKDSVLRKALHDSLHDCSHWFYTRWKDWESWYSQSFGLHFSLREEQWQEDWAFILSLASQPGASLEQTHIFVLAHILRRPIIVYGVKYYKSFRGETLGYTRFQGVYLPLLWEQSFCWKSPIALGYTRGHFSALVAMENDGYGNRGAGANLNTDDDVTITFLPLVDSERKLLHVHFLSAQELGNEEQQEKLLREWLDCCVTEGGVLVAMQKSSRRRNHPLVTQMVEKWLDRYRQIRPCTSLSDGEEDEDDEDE
In short: as §1

[9] = molecular target: T5, YOD1 (UniProt Q5VVQ6)
T5 sequence (whole entry): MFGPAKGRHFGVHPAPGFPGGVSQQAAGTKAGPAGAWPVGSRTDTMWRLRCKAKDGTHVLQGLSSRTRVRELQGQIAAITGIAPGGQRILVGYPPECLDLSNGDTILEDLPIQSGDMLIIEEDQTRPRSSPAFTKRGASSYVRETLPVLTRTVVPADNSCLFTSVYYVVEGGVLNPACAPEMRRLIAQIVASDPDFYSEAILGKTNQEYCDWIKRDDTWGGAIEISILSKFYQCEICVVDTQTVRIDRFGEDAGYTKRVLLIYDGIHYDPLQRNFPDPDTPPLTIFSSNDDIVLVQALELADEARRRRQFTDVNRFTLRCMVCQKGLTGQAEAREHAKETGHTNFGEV
In short: as §1

Measured: log2 ratio of Biotin-Ahx-Ub-VS probe labelling

Sequence of USP9X (Q93008 whole entry, the tested form may be a part): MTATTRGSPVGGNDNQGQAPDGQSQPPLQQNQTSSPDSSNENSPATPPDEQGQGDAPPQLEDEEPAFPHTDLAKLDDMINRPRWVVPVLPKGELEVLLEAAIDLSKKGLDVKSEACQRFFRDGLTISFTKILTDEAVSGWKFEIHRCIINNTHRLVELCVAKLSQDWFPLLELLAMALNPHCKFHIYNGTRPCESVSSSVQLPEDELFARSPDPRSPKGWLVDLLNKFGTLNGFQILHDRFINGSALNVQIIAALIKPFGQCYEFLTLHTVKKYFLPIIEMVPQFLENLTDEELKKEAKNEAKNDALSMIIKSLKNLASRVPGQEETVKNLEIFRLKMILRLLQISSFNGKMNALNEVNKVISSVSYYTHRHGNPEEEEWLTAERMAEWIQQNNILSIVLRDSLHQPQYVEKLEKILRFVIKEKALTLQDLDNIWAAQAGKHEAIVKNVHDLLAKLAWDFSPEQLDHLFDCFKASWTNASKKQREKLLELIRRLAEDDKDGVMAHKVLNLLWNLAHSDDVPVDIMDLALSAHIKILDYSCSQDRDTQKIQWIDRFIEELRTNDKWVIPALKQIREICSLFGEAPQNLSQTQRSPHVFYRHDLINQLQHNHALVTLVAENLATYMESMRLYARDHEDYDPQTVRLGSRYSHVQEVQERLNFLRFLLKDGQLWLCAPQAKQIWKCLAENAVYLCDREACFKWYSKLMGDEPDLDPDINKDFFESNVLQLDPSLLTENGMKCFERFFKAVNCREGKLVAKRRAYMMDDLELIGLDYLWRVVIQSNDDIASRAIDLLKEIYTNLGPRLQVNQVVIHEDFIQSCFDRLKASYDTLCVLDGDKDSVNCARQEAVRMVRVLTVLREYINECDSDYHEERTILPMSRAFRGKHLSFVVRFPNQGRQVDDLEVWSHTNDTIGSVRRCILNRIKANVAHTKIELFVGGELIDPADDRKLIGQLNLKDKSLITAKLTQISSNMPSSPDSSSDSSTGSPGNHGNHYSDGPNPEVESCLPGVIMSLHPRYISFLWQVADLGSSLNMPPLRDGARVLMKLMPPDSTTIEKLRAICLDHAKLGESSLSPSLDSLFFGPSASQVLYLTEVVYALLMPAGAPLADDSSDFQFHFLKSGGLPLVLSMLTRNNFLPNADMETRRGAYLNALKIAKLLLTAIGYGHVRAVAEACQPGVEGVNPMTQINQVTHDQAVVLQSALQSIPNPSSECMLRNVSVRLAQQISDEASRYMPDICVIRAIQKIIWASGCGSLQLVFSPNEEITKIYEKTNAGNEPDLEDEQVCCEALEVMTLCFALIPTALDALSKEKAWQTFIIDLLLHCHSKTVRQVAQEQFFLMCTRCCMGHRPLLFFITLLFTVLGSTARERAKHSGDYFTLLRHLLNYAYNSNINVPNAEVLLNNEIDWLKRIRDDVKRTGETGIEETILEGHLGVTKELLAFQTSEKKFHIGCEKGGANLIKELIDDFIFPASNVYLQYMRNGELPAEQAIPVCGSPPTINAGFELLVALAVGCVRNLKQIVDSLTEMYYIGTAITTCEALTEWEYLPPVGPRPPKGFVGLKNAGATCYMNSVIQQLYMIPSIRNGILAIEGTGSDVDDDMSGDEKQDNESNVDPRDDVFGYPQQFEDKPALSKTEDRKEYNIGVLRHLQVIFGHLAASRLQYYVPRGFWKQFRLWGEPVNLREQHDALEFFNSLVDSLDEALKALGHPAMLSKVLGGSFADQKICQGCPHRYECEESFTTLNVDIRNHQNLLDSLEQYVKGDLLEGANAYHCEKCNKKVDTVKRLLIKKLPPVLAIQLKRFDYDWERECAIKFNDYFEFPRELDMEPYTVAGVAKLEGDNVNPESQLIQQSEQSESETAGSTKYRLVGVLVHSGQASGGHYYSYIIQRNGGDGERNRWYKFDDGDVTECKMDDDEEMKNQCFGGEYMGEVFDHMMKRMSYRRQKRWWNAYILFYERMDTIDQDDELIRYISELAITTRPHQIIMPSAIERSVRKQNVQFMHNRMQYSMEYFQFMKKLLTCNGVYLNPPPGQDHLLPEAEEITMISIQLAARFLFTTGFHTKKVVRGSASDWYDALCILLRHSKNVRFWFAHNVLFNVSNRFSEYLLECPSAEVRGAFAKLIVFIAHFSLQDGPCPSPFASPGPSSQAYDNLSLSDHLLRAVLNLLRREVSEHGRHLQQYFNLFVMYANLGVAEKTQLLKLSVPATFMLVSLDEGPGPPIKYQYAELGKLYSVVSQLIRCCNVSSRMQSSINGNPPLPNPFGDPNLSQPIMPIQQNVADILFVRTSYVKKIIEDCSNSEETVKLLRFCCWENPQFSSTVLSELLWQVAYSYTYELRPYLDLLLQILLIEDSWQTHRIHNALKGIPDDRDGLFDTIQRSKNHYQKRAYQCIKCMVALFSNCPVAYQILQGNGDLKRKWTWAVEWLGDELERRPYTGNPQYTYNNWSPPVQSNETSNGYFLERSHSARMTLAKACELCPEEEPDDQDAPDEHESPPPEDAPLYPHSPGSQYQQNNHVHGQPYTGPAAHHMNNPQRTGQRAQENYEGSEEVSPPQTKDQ
Sequence of UniProt O00487 (O00487 whole entry): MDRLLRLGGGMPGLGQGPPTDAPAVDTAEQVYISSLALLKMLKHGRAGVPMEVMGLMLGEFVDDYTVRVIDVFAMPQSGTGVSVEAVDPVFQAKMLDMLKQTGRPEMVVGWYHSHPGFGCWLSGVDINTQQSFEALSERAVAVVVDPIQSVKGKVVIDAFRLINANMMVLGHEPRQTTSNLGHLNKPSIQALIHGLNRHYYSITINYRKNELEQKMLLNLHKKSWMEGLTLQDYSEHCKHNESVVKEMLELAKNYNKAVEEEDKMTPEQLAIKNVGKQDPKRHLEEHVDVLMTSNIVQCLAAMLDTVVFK
Sequence of UniProt P51784 (P51784 whole entry): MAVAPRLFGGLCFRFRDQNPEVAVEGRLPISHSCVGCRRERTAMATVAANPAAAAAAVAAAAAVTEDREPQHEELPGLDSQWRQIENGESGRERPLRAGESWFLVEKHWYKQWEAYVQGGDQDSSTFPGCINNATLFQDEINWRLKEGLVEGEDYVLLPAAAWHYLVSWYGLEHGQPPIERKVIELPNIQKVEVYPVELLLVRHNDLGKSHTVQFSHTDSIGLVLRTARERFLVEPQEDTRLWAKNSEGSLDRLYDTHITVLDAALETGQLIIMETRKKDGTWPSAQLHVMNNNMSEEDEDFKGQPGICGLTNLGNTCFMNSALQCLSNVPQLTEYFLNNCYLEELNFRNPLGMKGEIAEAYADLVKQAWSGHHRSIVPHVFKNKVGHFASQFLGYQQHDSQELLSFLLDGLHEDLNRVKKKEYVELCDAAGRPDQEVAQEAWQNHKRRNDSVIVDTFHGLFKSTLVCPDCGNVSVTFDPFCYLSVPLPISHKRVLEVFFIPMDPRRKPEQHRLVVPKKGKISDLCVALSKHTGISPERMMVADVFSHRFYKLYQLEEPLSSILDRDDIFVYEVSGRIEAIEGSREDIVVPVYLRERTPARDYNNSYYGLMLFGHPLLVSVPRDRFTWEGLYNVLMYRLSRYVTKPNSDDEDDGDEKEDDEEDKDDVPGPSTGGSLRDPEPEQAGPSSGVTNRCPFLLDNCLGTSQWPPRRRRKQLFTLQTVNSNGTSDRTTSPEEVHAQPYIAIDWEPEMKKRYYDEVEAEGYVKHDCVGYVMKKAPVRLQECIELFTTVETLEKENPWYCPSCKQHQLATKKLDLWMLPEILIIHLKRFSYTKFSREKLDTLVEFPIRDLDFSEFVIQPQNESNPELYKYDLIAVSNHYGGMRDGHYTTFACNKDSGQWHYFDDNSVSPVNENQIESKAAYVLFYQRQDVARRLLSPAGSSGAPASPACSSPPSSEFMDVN

O=C(CCl)NCCc1ccc(F)cc1
inactive: [1] -0.0191 | [2] 0.113 | [3] -0.114 | [4] 0.00457 | [5] 0.0738 | [6] -0.0633 | [7] 0.297 | [8] -0.491 | [9] 0.0794
